Test systems include T-47D breast; BT-549 breast; MDA-MB-435 melanoma; SW-620 colon; MCF7 breast; HCT-116 colon; HCC-2998 colon; KM12 colon.
Holding throughout (assay): NCI-60 one-dose screen, 48 h (100 = growth as untreated, 0 = no growth, -100 = all killed)
Holding throughout (details): 10 µM unless noted

SMILES strings stand for the structures. Compounds without any hit were thinned out: in the full panel of roughly 83,000, 20% have a hit.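 Negative percent growth values reflect cell death: -40 means 40% of the cells present at the start died, and -100 means all died.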 Unmarked numbers belong to inactive results. Active and inactive are the calls of the source. The calls were made as follows: active = growth percent below 10; inactive = the rest.

As to `NCCn1cc(-c2nc(-c3c[nH]c4ncccc34)cs2)c2cc(F)ccc21`, the growth in the assay on T-47D breast is 26.3%; in the assay on BT-549 breast, 95.7%; with MDA-MB-435 melanoma, 81.7%; in the assay on SW-620 colon, 50.2%; in the assay with MCF7 breast it was 57.2%; in the assay on HCT-116 colon, 61.4%. Further, the growth in the assay on HCC-2998 colon is 96.2%; in the assay with KM12 colon, 65.6%.

Consider `O=S(=O)(NCCNc1cc(-c2cn(-c3ccccc3)nc2-c2cccc(O)c2)ccn1)c1ccccc1`, for which the growth with T-47D breast was 26.4%; in the assay with BT-549 breast, 67.8%; in the assay on MDA-MB-435 melanoma, 14.7%; in the assay on SW-620 colon it was 44.4%; in the assay with MCF7 breast it was 37.2%; in the assay with HCT-116 colon, 49.5%. The growth in the assay on HCC-2998 colon was 25.4%; with KM12 colon, 36.7%.

For the compound `O=C(/C=C/c1cccc2ccccc12)Nc1ncc(Cc2ccccc2)s1`, the growth in the assay with T-47D breast was 16%; in the assay on BT-549 breast it was 24.8%; in the assay on MDA-MB-435 melanoma it was -64.7% (active); in the assay with SW-620 colon it was 13.7%; with MCF7 breast, 10.8%; in the assay on HCT-116 colon, 8.93% (active). Further, the growth in the assay with HCC-2998 colon was 54.3%; in the assay with KM12 colon, 15.8%.

Turning to `COc1cc2nc(Cl)nc(Nc3cccc(C(=O)/C=C/c4ccc(F)cc4)c3)c2cc1OC`, the growth was 67.6% with T-47D breast; 61.4% in the assay on BT-549 breast; 39.4% in the assay with MDA-MB-435 melanoma; 2.24% (active) in the assay with SW-620 colon; 23.8% in the assay on MCF7 breast; -41.2% (active) in the assay with HCT-116 colon. The values for the growth in the assay on HCC-2998 colon and in the assay with KM12 colon were 49.9% and 28.4%, respectively.

As for `NCCn1cc(-c2nc(-c3c[nH]c4ncccc34)cs2)c2cc(Br)ccc21`, the growth in the assay with T-47D breast was 44.8%; in the assay with BT-549 breast, 97.8%; in the assay with MDA-MB-435 melanoma it was 84.8%; with SW-620 colon, 7.12% (active); in the assay with MCF7 breast, 30.7%; in the assay with HCT-116 colon, 66.6%. In addition, the figures for the growth in the assay on HCC-2998 colon and in the assay on KM12 colon were 100% and 65.2%, respectively.

Regarding `COc1cc(/C=C2\C(=O)N(CC(O)COc3cc(O)c4c(=O)cc(-c5ccccc5)oc4c3)c3ccccc32)cc(OC)c1O` (stereo not given), the growth in the assay on T-47D breast is 58.2%; in the assay with BT-549 breast it was 96.7%; with MDA-MB-435 melanoma, 54.7%; with SW-620 colon, 89.9%; in the assay with MCF7 breast it was 32.8%; with HCT-116 colon, 78.4%. In addition, the values for the growth with HCC-2998 colon and with KM12 colon were 99.7% and 82%, respectively.

Consider `C[C@@H]1CCCCCCCCC[C@H](O)C(=O)C[C@@H](SC[C@@H](O)C(=O)O)C(=O)O1`, for which the growth is 75.8% with T-47D breast; 91.8% in the assay with BT-549 breast; 103% in the assay on MDA-MB-435 melanoma; 103% in the assay on SW-620 colon; 33.9% in the assay with MCF7 breast; 54.5% with HCT-116 colon. Further, the growth in the assay on HCC-2998 colon is 109%; in the assay with KM12 colon, 95.8%.

Consider `CCCCC[C@H]1C/C=C2/C(=O)C=C[C@@H]2C/C=C\CCCC(=O)O[C@@H](CCCCC)C/C=C2/C(=O)C=C[C@@H]2C/C=C\CCCC(=O)O1`, for which the growth was -74.8% (active) in the assay on T-47D breast; -72.9% (active) in the assay with BT-549 breast; -78.9% (active) in the assay on MDA-MB-435 melanoma; -54.1% (active) in the assay with SW-620 colon; -70.9% (active) with MCF7 breast; -96.4% (active) in the assay with HCT-116 colon. In addition, the growth in the assay with HCC-2998 colon is -79.5% (active); in the assay with KM12 colon, -86.3% (active).

Consider `C=C1C(=O)O[C@H]2[C@H]1CC/C(COC(=O)N[C@H](Cc1c[nH]c3ccccc13)C(=O)OC)=C\CC[C@@]1(C)O[C@@H]21`, for which the growth in the assay on T-47D breast is -45.3% (active); in the assay on BT-549 breast it was 26.4%; in the assay on MDA-MB-435 melanoma, 54.8%; in the assay on SW-620 colon, -1.92% (active); with MCF7 breast it was 14.7%; with HCT-116 colon, -58.2% (active). Besides, the growth is 101% in the assay on HCC-2998 colon and 92.6% in the assay with KM12 colon.

As for `Cn1cc(-c2csc(-c3cn(CCNC(=O)OC(C)(C)C)c4ccc(F)cc34)n2)c2cccnc21`, the growth in the assay on T-47D breast is 1.12% (active); with BT-549 breast, 65.4%; in the assay with MDA-MB-435 melanoma, 77.6%; in the assay on SW-620 colon, 88.4%; in the assay on MCF7 breast, 47.3%; in the assay with HCT-116 colon, 82.6%. In addition, the results for the growth in the assay with HCC-2998 colon and in the assay on KM12 colon were 93.5% and 52.7%, respectively.

Regarding `COc1cccc(-c2nn(-c3ccccc3)cc2-c2ccnc(NCCCO)c2)c1`, the growth is 26.7% in the assay on T-47D breast; 55.2% with BT-549 breast; -15.5% (active) in the assay with MDA-MB-435 melanoma; 21.3% in the assay with SW-620 colon; 29.5% in the assay with MCF7 breast; 22.9% with HCT-116 colon. For the same compound, the growth with HCC-2998 colon is 65.5%; in the assay with KM12 colon, 34.1%.

`Cc1cc(C=O)c(C)c2c1[nH]c1ccccc12`: the growth in the assay on T-47D breast is 101%; in the assay with BT-549 breast it was 89%; in the assay with MDA-MB-435 melanoma, 116%; in the assay with SW-620 colon, 101%; in the assay on MCF7 breast, 85.4%; in the assay with HCT-116 colon it was 90.5%. Besides, the growth in the assay with HCC-2998 colon was 106%; in the assay with KM12 colon, 108%.

As to `COC(=O)[C@]12CC[C@@H](C)[C@H](C)[C@@H]1C1=CC[C@@H]3[C@@]4(C)CC(=O)[C@H](OC(=O)c5ccco5)[C@@]5(C)COC(=C45)C[C@@]3(C)[C@]1(C)CC2`, the growth is 1.72% (active) with T-47D breast; 25.9% in the assay with BT-549 breast; 21.4% in the assay on MDA-MB-435 melanoma; 31.2% in the assay with SW-620 colon; 15.7% in the assay with MCF7 breast; 16.4% in the assay on HCT-116 colon. For the same compound, the growth with HCC-2998 colon was 52.3%; in the assay with KM12 colon it was 27.9%.

Regarding `CC1(C)C(=O)/C(=C\c2cccnc2)C[C@]2(C)[C@H]3CC[C@@H]4[C@@H](C(=O)/C=C/c5ccncc5)CC[C@@]4(C)[C@]3(C)CC[C@@H]12`, the growth was 16.9% with T-47D breast; 8.03% (active) in the assay on BT-549 breast; -11.4% (active) in the assay on MDA-MB-435 melanoma; 8.95% (active) in the assay on SW-620 colon; 26.2% in the assay with MCF7 breast; -86.9% (active) in the assay on HCT-116 colon. Also, the growth was 59.7% in the assay with HCC-2998 colon and -20.9% (active) in the assay with KM12 colon.

`Nc1c(C(=O)Nc2c(Cl)cccc2Cl)sc2nc3c(cc12)CCCC3`: the growth was 69% with T-47D breast; 90.1% in the assay with BT-549 breast; 5.24% (active) in the assay with MDA-MB-435 melanoma; 51% with SW-620 colon; 43.7% in the assay with MCF7 breast; 47.8% in the assay with HCT-116 colon. Moreover, the growth in the assay on HCC-2998 colon is 92.5%; with KM12 colon it was 68.6%.
